These results are taken from PubChem BioAssay (NCI).

About 83,000 compounds went through this panel and 20% of them were active in at least one assay; those are over-represented in the sample as a whole.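 Single-concentration screen, 48 h exposure, 96-well plates. Endpoint: percent growth. Below 10 = active.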 Calls of active or inactive are those of the source.

The subject of this experiment is NCI-H226 lung. Briefly: NCI-60 one-dose screen, 48 h (100 = growth as untreated, 0 = no growth, -100 = all killed). The settings on record: 10 µM unless noted. How it is done: Growth inhibition of the NCI-H226 human Non-Small Cell Lung tumor cell line is measured as a screen for anti-cancer activity. Cells are grown in 96 well plates and exposed to the test compound for 48 hours. Compounds are tested at a single concentration, which is 10^-5 M for most compounds. The reported endpoint is percent growth (GI% or GIPRCNT), where numbers from 0 - 100% represent growth inhibition, and numbers from -100% - 0 represent cell death. For example, a value of 40 represents 60% growth inhibition. A value of 0 means no net growth occurred over the course of the experiment. A value of -40 indicates 40% of cells at the beginning of the experiment died by the end of the experiment. A value of -100 means all cells are dead at the end of the experiment.
NCI-60 Human Tumor Cell Lines Screen was performed using the standard one-dose NCI protocol, which is described in more detail at https://dtp.cancer.gov/discovery_development/nci-60/default.htm.
Compounds with GIPRCNT values below 10 were considered active. Activity score was based on GIPRCNT using the following formula: […]
Score is 0 for GIPRCNT values of 100 or above, 50 for GIPRCNT values of 0, and 100 for GIPRCNT values of -100.
Regarding `CC1CN1CCCCN1CC1C` (stereo not given), the growth is 106% (inactive). With `COc1cccc(/C=C/[N+](=O)[O-])c1` the figure was 65.2% (inactive); with `Fc1ccc2c(c1)c(-c1nc(-c3c[nH]c4ncccc34)cs1)cn2CCCCN1CCCCC1`, -7.3% (active). To `CCOC(=O)[C@@H](C)C[C@H](Cc1ccccc1)NC(=O)c1csc([C@@H](C[C@H](C(C)C)N(C)C(=O)[C@H](CCC(C)C)NC(=O)[C@H]2CCCCN2C)OC(C)=O)n1` belongs 27.7% (inactive). With `CN1CC(=O)N(O)C1(C)c1cccnc1` (stereo not given) the figure was 94.7% (inactive). With `COc1cc(C=C2c3ccccc3C(=O)c3ccccc32)ccc1OCCCCOc1cc2c(cc1OC)C(=O)N1CCCC1C=N2` (stereo not given), the growth was -66.4% (active). With `CC[C@H](C)[C@H](NC(=O)[C@H]1CCCCN1C)C(=O)N(C)[C@H](CCc1nc(C(=O)N[C@@H](Cc2ccccc2)C[C@H](C)C(=O)OC)cs1)C(C)C` the figure was 28.6% (inactive); with `CC(=O)O[C@H](C[C@H](C(C)C)N(C)C(=O)[C@@H](NC(=O)[C@H]1CCCCN1C)C(C)(C)C)c1nc(C(=O)N[C@@H](Cc2ccccc2)C[C@H](C)C(=O)O)cs1`, 61.4% (inactive). With `CCCCCC1(CCBr)C(=O)NC(=O)NC1=O` the figure was 104% (inactive); with `Fc1c[c-]c(-c2ccccn2)c(F)c1.[CH3-].[Pt+2].c1ccc([PH+](c2ccccc2)c2ccccn2)cc1`, -53.6% (active).

Consider `COc1ccc(/C=C\c2cc(OC)c(OC)c(OC)c2)c(NS(=O)(=O)c2ccc(Cl)cc2)c1O`, for which the growth is 18.4% (inactive). With `[Cl][Hg][c]1cc[c]([Hg][Cl])o1` the figure was 99.1% (inactive).

Consider `CC(C)[C@]12O[C@H]1[C@@H]1O[C@]13[C@]1(O[C@H]1C[C@H]1c4c(C(=O)c5ccccc5)oc(OC(=O)c5ccccc5)c4CC[C@@]13C)[C@@H]2O`, for which the growth is -12.8% (active). To `CC1(C)CN1P(=O)(N1CC1(C)C)N1CC1(C)C` (stereo not given) belongs 109% (inactive); to `Cc1cccc(N2CCN(C(C)C#N)CC2)c1` (stereo not given), 96.6% (inactive); to `O=[N+]([O-])c1cc(I)cc([N+](=O)[O-])c1`, 115% (inactive). With `C#C[C@]1(OC(=O)CCCCCC)CC[C@H]2[C@@H]3CCC4=CC(=O)CC[C@@H]4[C@H]3CC[C@@]21C` the figure was 54.8% (inactive); with `COC(=O)[C@@H](C)C[C@H](Cc1ccccc1)NC(=O)c1csc([C@@H](C[C@H](C(C)C)N(C)C(=O)[C@@H](NC(=O)[C@H]2CCCCN2C)C(C(F)(F)F)C(F)(F)F)OC(C)=O)n1`, 56.7% (inactive); with `CCOC(=O)[C@@H](C)C[C@H](Cc1ccccc1)NC(=O)c1csc([C@@H](C[C@H](C(C)C)N(C)C(=O)CNC(=O)[C@H]2CCCCN2C)OC(C)=O)n1`, 69.9% (inactive).

`COC(C(=O)[C@@H](O)[C@@H](C)O)[C@@H]1Cc2cc3cc(O[C@H]4C[C@@H](O[C@H]5C[C@@H](O)[C@H](O)C(C)O5)[C@H](O)C(C)O4)c(C)c(O)c3c(O)c2C(=O)[C@H]1O[C@H]1C[C@@H](O[C@H]2C[C@@H](O[C@H]3C[C@@H](O)[C@@H](O)C(C)O3)[C@@H](O)C(C)O2)[C@H](O)C(C)O1` (stereo not given in full): the growth was -22.2% (active).

Consider `CC[C@H](C)[C@H](NC(=O)[C@H]1CCCCN1C)C(=O)N(C)[C@H](CC(=O)c1nc(C(=O)N[C@@H](Cc2ccccc2)C[C@H](C)C(=O)O)cs1)C(C)C`, for which the growth was 92.3% (inactive). With `CC1=C(CNO)C2=C(C)C3(CC3)[C@@](C)(O)C(=O)C2=C1` the figure was 25.3% (inactive). As for `Cc1ccccc1NC(=NCCCN1CC1)Nc1ccccc1C`, the growth was 83.1% (inactive). Turning to `Clc1ccc(CSC(Cn2ccnc2)c2ccc(Cl)cc2Cl)cc1` (stereo not given), the growth was 52.2% (inactive).

Regarding `CN1CCC(O)(c2ccc(F)cc2)C(C(=O)c2ccc(F)cc2)C1` (stereo not given), the growth was 108% (inactive). With `COC(=O)CCc1c[nH]c2ccc(N(CCCl)CCCl)cc12` the figure was 79% (inactive); with `CC(=O)[O][Hg][c]1c(N)c(C)cc(C)c1F`, 90.2% (inactive). With `COc1cc2c(cc1OCCCCn1c(-c3cccs3)nc3ccccc31)N=C[C@@H]1CCCN1C2=O` the figure was -34.7% (active); with `COC(=O)[C@@H](C)C[C@H](Cc1ccccc1)NC(=O)c1csc([C@@H](C[C@H](C(C)C)N(C)C(=O)[C@@H](NC(=O)C23CC(NC(C)=O)(C2)C3)C2CC2)OC(C)=O)n1`, 107% (inactive).

Take `CCOC(=O)c1c(C)n(Cc2ccccc2)c2cc(CN(C)C)c(O)cc12`: the growth is 91.3% (inactive).

Consider `Clc1cc(N2CC2)nc(N2CC2)n1`, for which the growth is 81.4% (inactive). Take `O=C1C(N2CC2)=C(N2CC2)C(=O)C(N2CC2)=C1N1CC1`: the growth is -63.6% (active). To `COc1cc(C=Nc2cccc(C(=O)O)c2)ccc1N(CCCl)CCCl` belongs 92.7% (inactive); to `CNC(=O)Oc1ccc(C(C)(C)C)cc1OC(=O)NC`, 93.6% (inactive); to `COc1ccc(NC([Se])=NC23CC4CC(CC(C4)C2)C3)cc1`, -32.7% (active). To `CC(=O)OCc1cc[c]([Hg][Cl])o1` belongs 81.5% (inactive); to `COC(=O)[C@@H](C)C[C@H](Cc1ccccc1)NC(=O)c1csc([C@@H](C[C@H](C(C)C)N(C)C(=O)[C@@H](NC(=O)[C@H]2CCCCN2C)c2ccc(F)cc2)OC(C)=O)n1`, 29.4% (inactive). To `COc1ccc2c(c1)c(-c1nc(-c3cn(C)c4ncccc34)cs1)cn2CCCCN1CCCCC1` belongs 56.6% (inactive). `COc1ccc2nc(NC(=O)COc3cc(/C=C\c4cc(OC)c(OC)c(OC)c4)ccc3OC)sc2c1`: the growth is 40.1% (inactive). To `CCCCCCCOC(C(=O)OCCN(CC)CC)(c1ccccc1)c1ccccc1` belongs 96.4% (inactive).
